# PubChem BioAssay AID624491 (Broad Institute, 2012)
# Screen size: about 1,800 compounds; about 1,400 (78%) were called active. About 2% were inconclusive and are not listed.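 The calls were made as follows: active = fitted curve crossing a set activation limit at or below the highest valid dose tested; inconclusive = flat fit at 30 to 70% activation, or poor fit; inactive = the rest, including signal decreases.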 The set was probably picked from earlier hits. The list is a sample of the results. Potency and affinity values are given separately.
# Experiment: blockers of NLG process in reporter cells – D54 ERlucT cells, luminescence, cherry-picks, dose response (AID 624491);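 also: signal gain reflects blocked N-linked glycosylation of a luciferase reporter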
# Conditions: D54 ERlucT glycosylation luciferase reporter, 24 h, 100% = twice neutral-control luminescence; series mostly up to 19.5 µM; activation (NLG inhibition): at the top concentration
row,Compound,activation (NLG inhibition)
1,Cc1nc2c3cc(F)ccc3n(CCN3CCCCC3)c2s1,35.5% (inactive)
2,NNC(=O)c1ccc2nc(-c3ccc(Br)cc3)cn2c1,610% (inactive)
3,Cc1ccc(-c2cc(C(=O)N/N=C/c3c[nH]c4ccccc34)[nH]n2)cc1,30.9% (inactive)
4,COc1ccc(CCn2c(=N)c(C(=O)NC3CCCC3)cc3c(=O)n4ccccc4nc32)cc1OC,55.9% (inactive)
5,COc1cc2cc(C(c3nnnn3C(C)(C)C)N3CCc4ccccc4C3)c(=O)[nH]c2cc1OC (stereo unspecified),18% (inactive)
6,Cc1cccc(N2CCN(C(=O)c3ccc(Cl)c(S(=O)(=O)NCc4ccco4)c3)CC2)c1C,29.6% (inactive)
7,C=CCN(CC=C)C(=O)CN1C(=O)NC(C)(c2ccc3cc(OC)ccc3c2)C1=O (stereo unspecified),3.96% [at 5 µM] (inactive)
8,NC(=O)/C=C\C(=O)Nc1cccc(C(F)(F)F)c1,-15.6% (inactive)
9,O=S(=O)(Nc1cccc2cccnc12)c1ccc(S(=O)(=O)N2CCCC2)cc1,-10.1% (inactive)
10,Cc1cc(NC(=O)CSc2nc(C3CC3)nc3sc(C)c(C)c23)no1,17.8% (inactive)
11,CCN(CC)C(=O)CSc1nc2c(sc(=S)n2-c2ccccc2)c(=O)n1Cc1ccco1,10.5% (inactive)
12,COc1ccc(N(CC(=O)Nc2cc(Cl)ccc2OC)S(=O)(=O)c2c(C)noc2C)cc1,15.9% (inactive)
13,Cc1cc(Br)ccc1NC(=O)CCCOc1cc(=O)n(C)c2ccccc12,30.6% (inactive)
14,N#Cc1c(NC(=O)c2cnccn2)sc2c1CCCC2,6.08% (inactive)
15,O=c1cc(N=Nc2ccc(Cl)cc2)[nH]c(=O)[nH]1,34.3% [at 5 µM] (inactive)
16,CCCCCCCCn1c2c(c(=N)c3c1CCC3)CCCC2,73.5% (inactive)
17,O=C(N/N=C\c1ccc([N+](=O)[O-])o1)c1cncc(Br)c1,-28.4% (inactive)
18,CCOC(=O)c1ccc(-c2ccc(/C=N/NC(=O)CN(c3cccc(C)c3)S(C)(=O)=O)o2)cc1,212% (inactive)
19,CC1c2cc3c(cc2CCN1C(=O)c1ccc(Br)cc1)OCCCO3 (stereo unspecified),40% (inactive)
20,COc1cc2c(cc1OC)C(C)N(C(=O)Nc1ccccc1)CC2 (stereo unspecified),17.2% (inactive)
21,Nc1nonc1-c1nc2ccccc2n1Cc1ccccc1,30% (inactive)
22,Nc1nonc1-c1nc2ccccc2n1CC(=O)N/N=C\c1ccc(-c2ccc(Cl)cc2)o1,70.3% (inactive)
23,CCOc1cccc2sc(Nc3nc4ccc(NC(C)=O)cc4s3)nc12,29.5% (inactive)
24,Oc1ccc(NCc2ccccc2OCc2ccccc2)cc1,24.1% (inactive)
25,CCc1cccc(CC)c1NC(=O)CN1C2CCCC1CC(NC(=O)Nc1cccc(OC)c1)C2 (stereo unspecified),119% (inactive)
26,Cc1cc(NCCCN(C)C)n2c(nc3ccccc32)c1C#N,23% (inactive)

row,Compound,activation (NLG inhibition)
1,CC1Cc2ccccc2N1C(=O)CSc1nn2c(=O)c(C(C)(C)C)nnc2s1 (stereo unspecified),30.3% (inactive)
2,COc1ccc(OC)c(N(CC(=O)Nc2cccnc2)S(=O)(=O)c2ccc(C)cc2)c1,38.7% (inactive)
3,COCC(=O)OC/C(O)=C(\C#N)c1nc2ccccc2[nH]1,-48.3% (inactive)
4,CC(C)Oc1ccc(C(=O)Nc2ccc3c(c2)n(C)c(=O)n3C)cc1,4.1% [at 5 µM] (inactive)
5,O=C(Nc1ccc(N2CCCC2)c(Cl)c1)c1ccc([N+](=O)[O-])o1,-78.1% (inactive)
6,O=C(Nc1cccc2ccccc12)c1ccc([N+](=O)[O-])o1,-36% (inactive)
7,O=C(NC1CCCC(C(F)(F)F)C1)c1ccc([N+](=O)[O-])o1 (stereo unspecified),-15.2% (inactive)
8,O=C(Nc1nc2ccccc2s1)c1ccc([N+](=O)[O-])o1,3.59% (inactive)
9,CCn1cc([N+](=O)[O-])c(C(=O)Nc2nc(-c3ccc(C)c(C)c3)c(C)s2)n1,57.7% (inactive)
10,O=C(NC(=S)Nc1cccc(S(=O)(=O)NC2=NCCC2)c1)c1cc(-c2ccco2)nc2ccccc12,23.7% (inactive)
11,COc1ccc(/C=C2\COc3ccccc3C2=O)cc1OC,-3.49% (inactive)
12,C[C@H](CO)N1C[C@H](C)[C@@H](CN(C)Cc2ccccc2)Oc2ccc(NC(=O)CCCCCC(=O)Nc3ccccc3N)cc2C1=O,4.91% [at 5 µM] (inactive)
13,COc1ccc(N(C(=O)CCl)C(C(=O)NC2CCCCC2)c2cccnc2)cc1 (stereo unspecified),-95.5% (inactive)
14,O=C(NC1CCCCC1)C(c1cccnc1)N(C(=O)CCl)c1cccc(Cl)c1 (stereo unspecified),-94.9% (inactive)
15,CC(=O)Cn1ncc(Br)c(Br)c1=O,-52.5% (inactive)
16,CCN1/C(=C/c2sc(-c3ccccc3C)c[n+]2C)Sc2ccccc21,-9.29% (inactive)
17,CCOC(=O)c1c(NC(=O)CCl)sc(C(=O)N(CC)CC)c1C,5.73% (inactive)
18,COc1ccc(C(=O)/C=C/Sc2nc3ccccc3o2)cc1,5.52% (inactive)
19,CCOc1ccc(N(C)S(=O)(=O)c2ccc(-c3cc(C)no3)s2)cc1,39.3% (inactive)
20,Cc1cccc(N(C)S(=O)(=O)c2ccc(-c3cc(C)no3)s2)c1,32.2% (inactive)
21,O=C1c2ccccc2-c2n[nH]c(=O)c3ccc(N4CCCCC4)c1c23,41.3% (inactive)
22,CCn1ncc(C2=NOC(C(=O)NCc3ccc(Cl)cc3)C2)c1C (stereo unspecified),20.7% (inactive)
23,COc1cc(C2=NOC(C(=O)NCc3ccc(F)cc3)C2)cc(OC)c1OC (stereo unspecified),13.2% (inactive)
24,O=C(NCc1ccc(OC(F)(F)F)cc1)C1CC(c2ccc(C(F)(F)F)cc2)=NO1 (stereo unspecified),5.51% (inactive)
25,COc1cccc(S(=O)(=O)Nc2ccc3c(c2)[C@@H]2C[C@@H](CC(=O)NCc4ccc(Cl)cc4)O[C@@H](CO)[C@@H]2O3)c1,21.2% (inactive)
